Data on 8 compounds can be found in PubChem BioAssay (Tox21).

The nature of test [1]: qHTS assay to identify small molecule antagonists of the estrogen related receptor (ERR) signaling pathway from Tox21 library - cell viability counter screen (AID 1224834). Note: nearly all actives have a fitted effect of over 30% in size. Note: potency is the fitted concentration of half-maximal effect. Summed up:
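Compounds in DMSO were pinned onto ERR cells that had been incubated for 6 h, and the plates were held at 37 C for 17.5 h. CellTiter-Fluor reagent was then added and fluorescence was measured after 30 min.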

For test [2], the target named is Luciferin 4-monooxygenase (Photinus pyralis) (UniProt P08659). The experiment in a line: qHTS assay to identify small molecule inhibitors of firefly luciferase (AID 1224835). Note: nearly all actives have a fitted effect of over 25% in size. Note: potency is the fitted concentration of half-maximal effect. Summed up:
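Inhibition of purified Photinus luciferase is measured by luminescence. Substrate levels (D-luciferin, ATP) sit at their KM values. Each compound is tested in a concentration series.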

A short description of test [3]: qHTS assay to identify small molecule agonists of the constitutive androstane receptor (CAR) signaling pathway - cell viability counter screen (AID 1224836). Note: nearly all actives have a fitted effect of over 45% in size. Note: potency is the fitted concentration of half-maximal effect. In short, it runs like this:
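Counter screen multiplexed with the CAR reporter readout: HepG2 cells co-transfected with hCAR and the CYP2B6-2.2kb construct receive a 15-concentration compound series and 0.75 uM PK11195 (final), then CellTiter-Fluor fluorescence is read after 23 h.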

For test [4], the target named is Nuclear receptor subfamily 1 group I member 3 (Homo sapiens) (UniProt Q14994). The experiment in a line: qHTS assay to identify small molecule antagonists of the constitutive androstane receptor (CAR) signaling pathway (AID 1224838).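 Note: HepG2 cells stably expressing hCAR with CYP2B6 luciferase reporter stimulated by CITCO; nearly all actives have a fitted effect of over 40% in size.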 Note: potency is the fitted concentration of half-maximal effect. In short, it runs like this: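 Luminescence from a CYP2B6-2.2kb promoter reporter in hCAR-expressing HepG2 cells reflects CAR signaling. Cells received compounds at 15 concentrations and 50 nM CITCO (final), then incubated 24 h at 37 C/5% CO2.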
Chain of Nuclear receptor subfamily 1 group I member 3 (Homo sapiens) (Q14994 whole entry, looked up): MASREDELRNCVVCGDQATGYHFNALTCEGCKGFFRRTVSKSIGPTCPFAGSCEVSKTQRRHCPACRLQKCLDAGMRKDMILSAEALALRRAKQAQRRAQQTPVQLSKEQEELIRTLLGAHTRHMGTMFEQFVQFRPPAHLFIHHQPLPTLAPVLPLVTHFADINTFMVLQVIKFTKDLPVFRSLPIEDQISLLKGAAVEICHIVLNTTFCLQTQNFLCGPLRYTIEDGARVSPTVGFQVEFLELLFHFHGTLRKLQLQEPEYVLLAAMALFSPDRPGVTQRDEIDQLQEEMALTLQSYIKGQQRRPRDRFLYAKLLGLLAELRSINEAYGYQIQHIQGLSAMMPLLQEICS

Test [5] is described as follows: qHTS assay to identify small molecule antagonists of the estrogen related receptor signaling pathway with the pleiotropic PPARgamma coactivator (PGC) from Tox21 10K library - cell viability counter screen (AID 1224840; active = well fitted cell-killing curve with a large enough effect in the repeat runs, not every such curve was filed as active; note: nearly all actives have a fitted effect of over 40% in size; note: potency is the fitted concentration of half-maximal effect). In short, it runs like this: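 Cell viability is measured by CellTiter-Fluor fluorescence in PGC/ERR cells that receive compounds after a 6-hour attachment period and are then incubated 17.5 hours at 37 C.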

In test [6] the target is Thyrotropin receptor (Homo sapiens) (UniProt P16473). The experiment in a line: qHTS assay to identify small molecule agonists of the thyroid stimulating hormone receptor (TSHR) signaling pathway (AID 1224843; calls by dose curve; note: nearly all actives have a fitted effect of over 45% in size; note: potency is the fitted concentration of half-maximal effect; for activation: % is set by controls: 0 for no effect and ±100 for the full control effect). Summed up:
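A cell-based cAMP HTRF format was run in TSHR-transfected HEK293 cells, 800 per well. Treatment: 30 min, room temperature. Detection: 1 h with labelled cAMP and anti-cAMP cryptate. Concentration-response over 15 points, three replicates.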

Test [7] can be described thus: qHTS assay to identify small molecule agonists of H2AX - cell viability counter screen (AID 1224847; calls by dose curve; note: nearly all actives have a fitted effect of over 30% in size; note: potency is the fitted concentration of half-maximal effect). Summed up:
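We seed wild-type CHO-K1 cells overnight, treat them for 3 hr at 37C with compounds in 15-concentration series, and quantify remaining viability by CellTiter-Glo luminescence.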

Test [8] is described as follows: qHTS RealTime-Glo MT Cell Viability Assay in HEK293 cells - 32 hour (AID 1224868). Note: nearly all actives have a fitted effect of over 50% in size. Note: potency is the fitted concentration of half-maximal effect. Summed up: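 Homogeneous bioluminescent viability format in HEK293 cells (600 cells/well). Following 5 h at 37 C/5% CO2, 23 nL compound was pintooled; the signal was measured repeatedly during 40 h incubation.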
The nature of test [9]: A CellTox Green Cytotoxicity Assay to monitor cytotoxicity in HEK293 cells - 0 hour (AID 1224869). Note: % is set by controls: 0 for no effect and ±100 for the full control effect; nearly all actives have a fitted effect of over 50% in size. Summed up:
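Dead-cell fluorescence measured kinetically: asymmetric cyanine dye, HEK293, 600 cells/well, 5 h settle, 23 nL cpd/DMSO, 37 C, reads 0–40 h every 8 h.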

Test [10] in a line: qHTS RealTime-Glo MT Cell Viability Assay in HepG2 cells - 40 hour (AID 1224870). Note: nearly all actives have a fitted effect of over 50% in size. Note: potency is the fitted concentration of half-maximal effect. Summed up:
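Real-time viability: cells seeded at 600 per well together with NanoLuc and cell-permeant prosubstrate, compounds added after 5 h incubation. Luminescence tracked at 0, 8, 16, 24, 32 and 40 h of exposure.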

The nature of test [11]: qHTS RealTime-Glo MT Cell Viability Assay in HepG2 cells - 24 hour (AID 1224867). Note: nearly all actives have a fitted effect of over 50% in size. Note: potency is the fitted concentration of half-maximal effect. In short, it runs like this: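 Cell number in HepG2 cultures estimated from NanoLuc luminescence generated by metabolic reduction of a prosubstrate by living cells. The homogeneous, nonlytic format allowed repeated reads at 0, 8, 16, 24, 32 and 40 h of compound exposure.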
The target of test [12] is Nuclear receptor subfamily 1 group I member 3 (Homo sapiens) (UniProt Q14994). As to the kind of experiment: qHTS assay to identify small molecule agonists of the constitutive androstane receptor (CAR) signaling pathway (AID 1224839). For activation: % is set by controls: 0 for no effect and ±100 for the full control effect. Note: nearly all actives have a fitted effect of over 15% in size. Note: potency is the fitted concentration of half-maximal effect. In short, it runs like this:
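A 15-concentration quantitative screen uses HepG2 cells co-transfected stably with human CAR and CYP2B6-2.2kb reporter. Treatment lasts 24 h with 0.75 uM PK11195 final present; ONE-Glo luminescence is the signal.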

Test [13] is described as follows: qHTS assay to identify small molecule agonists of the hypoxia (HIF-1) signaling pathway (AID 1224846; active = well fitted activation curve with a large enough effect in the signal ratio in the repeat runs, not every such curve was filed as active; the % refers to the signal ratio; note: % is set by controls: 0 for no effect and ±100 for the full control effect). In short, it runs like this: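 Agonist mode reporter screen. ME-180 cells stably expressing bla under HRE control received test compounds in DMSO for 17 hrs (37C, 5% CO2), and beta-lactamase activity was then detected with the CCF4-AM FRET substrate.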
Test [14] is described as follows: qHTS assay to identify small molecule antagonists of the estrogen related receptor signaling pathway with the pleiotropic PPARgamma coactivator (PGC) from Tox21 10K library (AID 1224841; call rule not given here). Summed up:
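Cells stably carrying the PGC/ERR reporter, seeded at 2,000 per well, received pin-transferred compounds 6 h post-plating. Exposure lasted 18 h at 37 C. Signal: One-Glo luminescence.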

The nature of test [15]: qHTS assay to identify small molecule agonists of the estrogen related receptor signaling pathway with the pleiotropic PPARgamma coactivator (PGC) from Tox21 10K library (AID 1224842). Note: % is set by controls: 0 for no effect and ±100 for the full control effect; nearly all actives have a fitted effect of over 15% in size. Summed up: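 Luminescence from One-Glo (30 min, room temperature) measured after PGC/ERR cells had 18 h at 37 C with pinned compound (23 nL in DMSO). Cells had been seeded at 2,000 per well and pre-incubated 6 h.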

Test [16] is described as follows: qHTS assay to identify small molecule agonists of the hypoxia (HIF-1) signaling pathway - cell viability counter screen (AID 1224844; calls by dose curve; note: nearly all actives have a fitted effect of over 50% in size; note: potency is the fitted concentration of half-maximal effect). In short, it runs like this: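 Viability counter screen: HRE-bla ME-180 cells plated 5 hrs before compound addition, treated 17 hrs at 37C and 5% CO2, then CellTiter-Glo added after the FRET reporter read; luminescence after 30 min.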

Test [17] can be described thus: qHTS assay to identify small molecule agonists of H2AX (AID 1224845; active = well fitted activation curve with a large enough effect in the signal ratio in the repeat runs, not every such curve was filed as active; the % refers to the signal ratio; note: % is set by controls: 0 for no effect and ±100 for the full control effect). Summed up: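 Phospho-H2AX Ser139 measured by HTRF (ex 320 nm; em 665 and 620 nm) after 24 hr antibody incubation. Compounds, 15 concentrations, 0.76% DMSO, were applied to CHO-K1 cells for 3hr at 37C before lysis.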
Test [18] is described as follows: qHTS assay to identify small molecule antagonists of the estrogen related receptor (ERR) signaling pathway from Tox21 library (AID 1224848). Note: nearly all actives have a fitted effect of over 50% in size. Note: potency is the fitted concentration of half-maximal effect. Summed up: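 ERR cell line, 2,000 cells/well. 6 h settle, then compound (DMSO) added; 18 h at 37 C; ONE-Glo luminescence after 30 min RT.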
Test [19] in a line: qHTS assay to identify small molecule agonists of the estrogen related receptor (ERR) signaling pathway from Tox21 library (AID 1224849; calls by dose curve; note: % is set by controls: 0 for no effect and ±100 for the full control effect; nearly all actives have a fitted effect of over 15% in size). To be noted: ERR reporter cell line, ONE-Glo luciferase, 18 h; at 92.4 µM (top of the series) unless noted. Summed up: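 Quantitative HTS in agonist format: NTP ERR cell line, compounds transferred in DMSO after 6 h plating, 18 h incubation at 37 C, ONE-Glo luminescence endpoint.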

Values joined by “and” are separate entries in the source; they are usually repeats but may differ in a detail not shown here. Equal entries are not always repeated. Inconclusive results are not listed. Where a structure was tested more than once in an assay, its records may differ in their call. Active and inactive are the calls of the source. Unless noted, calls come from the whole dose curve; as a rule, active = well fitted curve in the direction sought with a large enough effect in the repeat runs; inconclusive = weak or mixed curves; inactive = no such curve, though single readings can be large; an effect the other way counts as inactive or inconclusive.

Chain of Luciferin 4-monooxygenase (Photinus pyralis) (P08659 whole entry, looked up): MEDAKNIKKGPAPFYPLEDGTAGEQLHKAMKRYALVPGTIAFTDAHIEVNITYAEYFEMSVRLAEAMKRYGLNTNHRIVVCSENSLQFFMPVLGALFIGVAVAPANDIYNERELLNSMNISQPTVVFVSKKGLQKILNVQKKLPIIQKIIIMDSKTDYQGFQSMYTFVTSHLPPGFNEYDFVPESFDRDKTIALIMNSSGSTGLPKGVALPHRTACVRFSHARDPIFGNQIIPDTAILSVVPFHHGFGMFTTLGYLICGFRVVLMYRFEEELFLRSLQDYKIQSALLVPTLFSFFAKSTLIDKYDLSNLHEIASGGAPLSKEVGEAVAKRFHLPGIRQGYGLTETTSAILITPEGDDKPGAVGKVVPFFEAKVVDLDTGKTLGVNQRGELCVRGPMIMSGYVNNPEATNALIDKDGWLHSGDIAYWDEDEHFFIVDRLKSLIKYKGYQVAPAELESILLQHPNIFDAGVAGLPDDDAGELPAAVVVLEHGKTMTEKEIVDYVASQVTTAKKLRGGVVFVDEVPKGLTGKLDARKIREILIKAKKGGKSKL
Chain of Thyrotropin receptor (Homo sapiens) (P16473 whole entry, looked up): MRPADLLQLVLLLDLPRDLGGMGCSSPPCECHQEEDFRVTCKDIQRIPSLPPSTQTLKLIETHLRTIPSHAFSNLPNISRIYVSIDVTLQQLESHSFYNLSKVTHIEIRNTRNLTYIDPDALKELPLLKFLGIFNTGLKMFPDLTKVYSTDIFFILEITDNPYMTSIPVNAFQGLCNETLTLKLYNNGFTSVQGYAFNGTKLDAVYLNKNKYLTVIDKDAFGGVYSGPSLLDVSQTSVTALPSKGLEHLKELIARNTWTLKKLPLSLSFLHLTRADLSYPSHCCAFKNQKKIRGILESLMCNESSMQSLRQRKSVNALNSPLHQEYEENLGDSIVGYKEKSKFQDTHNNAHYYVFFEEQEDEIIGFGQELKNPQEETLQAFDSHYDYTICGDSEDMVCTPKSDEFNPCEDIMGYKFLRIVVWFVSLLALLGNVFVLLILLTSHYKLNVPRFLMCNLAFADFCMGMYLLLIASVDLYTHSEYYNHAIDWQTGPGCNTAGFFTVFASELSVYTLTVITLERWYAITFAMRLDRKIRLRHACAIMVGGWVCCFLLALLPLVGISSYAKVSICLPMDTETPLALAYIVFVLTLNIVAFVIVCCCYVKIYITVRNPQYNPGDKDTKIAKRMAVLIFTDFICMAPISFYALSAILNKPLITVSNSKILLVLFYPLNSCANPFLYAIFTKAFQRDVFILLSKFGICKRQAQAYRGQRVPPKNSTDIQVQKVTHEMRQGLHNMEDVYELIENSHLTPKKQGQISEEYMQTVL

Turning to `ClC1=C(Cl)C2(Cl)C3C(Cl)C=CC3C1(Cl)C2(Cl)Cl` (stereo not given), the Potency in test [1] is 68.6 µM (active); in [6], 7.73 µM (active) and 15.4 µM (active); in test [7], 113 µM (active); in test [8], 49.2 µM (active) and 49 µM (active). Moreover, the Potency entry in test [2], in [3], in test [4], in [5], in test [9] and in test [10] was “inactive” in each case.
Take `CC(C)OC(=S)S`: the Potency entry in test [1], in [2], in test [3], in [11], in [8] and in [9] was “inactive” throughout. Besides, the Potency result in test [10] was “inactive”.
On to `Cc1cc(Cl)ccc1O[C@H](C)C(=O)O`, for which the Potency entry in [1], in test [2], in test [3], in [12], in test [5] and in [7] was “inactive” in each case. The Potency result in test [11], in [8] and in test [9] was “inactive” in each case. The compound was called inactive in test [13].
For `C[C@@H]1O[C@@H](O[C@@H]2C=C3CC[C@@H]4[C@H](CC[C@]5(C)[C@@H](c6ccc(=O)oc6)CC[C@]45O)[C@@]3(C)CC2)[C@H](O)[C@H](O)[C@H]1O`, the Potency is 0.0298 µM (active) in test [1]; 0.119 µM (active) in [3]; 84.1 nM (active) in [4]; 23.7 nM (active) in test [14]; 26.8 nM (active) in test [16]; 0.0335 µM (active) in test [18]. Besides, the Potency in [8] is 21.3 nM (active). Besides, the Potency result in [2], in test [12], in test [15], in test [17], in test [11] and in test [10] was “inactive” each time. Also, in [13], the call was inactive. The activity change, positive = activation in test [19] was -58.9% [at 42.5 µM] (inactive).
For the compound `CC(=O)Nc1ccc2c(c1)Cc1ccccc1-2`, the Potency entry in test [1], in test [3], in test [4], in [5], in test [16] and in test [7] was “inactive” throughout. Further, the Potency result in test [11], in test [8], in [9] and in [10] was “inactive” in each case. Also, the Potency in test [2] was 28.7 µM (active); in [12], 31.1 µM (active). In test [13], the call was inactive.
For the compound `C[C@H]1O[C@@H](O[C@H]2[C@@H](O)C[C@H](O[C@H]3[C@@H](O)C[C@H](O[C@H]4CC[C@@]5(C)[C@H](CC[C@@H]6[C@@H]5CC[C@]5(C)[C@@H](C7=CC(=O)OC7)CC[C@]65O)C4)O[C@@H]3C)O[C@@H]2C)C[C@H](O)[C@@H]1O`, the Potency in test [1] was 43.5 nM (active) and 75 nM (active); in [3], 0.0975 µM (active); in test [4] it was 77.4 nM (active) and 422 nM (active); in [14] it was 97.5 nM (active) and 168 nM (active); in test [16], 98.3 nM (active) and 190 nM (active); in [8], 31.1 nM (active) and 95.2 nM (active). The Potency result in [2], in [12], in test [15], in test [6], in test [17] and in [7] was “inactive” each time. The Potency entry in test [18], in test [11], in test [9] and in test [10] was “inactive” each time. Moreover, in [13], the compound was called inactive. Besides, the activity change, positive = activation in [19] was -72.7% [at 42.5 µM] (inactive) and -65% [at 42.5 µM] (active).
With `CN(C)S(=O)(=O)N(SC(F)(Cl)Cl)c1ccccc1`, the Potency is 30.6 µM (active) in test [1]; 35.6 µM (active) in test [2]; 30.6 µM (active) in test [3]; 21700 nM (active) in test [4]; 24.3 µM (active) in test [5]; 19500 nM (active) in test [16]. Besides, the results for the Potency in [7], in test [11] and in test [10] were 89.8 µM (active), 11 µM (active) and 9.77 µM (active), respectively. In test [12], the Potency result is “inactive”.
For `CN(C)CCc1c[nH]c2ccc(O)cc12`, the Potency result in [1], in test [2], in test [3], in test [4], in test [12] and in [5] was “inactive” each time. Also, the Potency entry in test [6], in test [16], in test [7], in [11], in test [8] and in test [10] was “inactive” in each case.
